Assay results reported in PubChem BioAssay AID651640 (Broad Institute, 2012).
In all, about 350,000 compounds went through this assay and about 6,000 (1.7%) were called active. About 5% were inconclusive and are not listed. The sample holds actives, similar compounds and a random draw of the others, so the mix is not that of the screen. Unmarked numbers belong to inactive results. Rule as the data show it: active = CPE inhibition above about 20% (passing the limit was not always enough); inconclusive = no clear call, values can overlap the other calls; tested in BHK-21 cells.

Experiment: inhibitors of DENV2 cytopathic effect, primary screen, cell-based, plate reader, single concentration (AID 651640);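 also: 0% = median of neutral control wells and 100% = median of positive control wells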
Details: DENV2-infected cells, cytopathic effect rescue, at 9.99 µM, hits give high values
For `FC(F)(F)c1ccc(-c2cccc3c2C2CC3CCN2Cc2ccccc2)cc1` (centres undefined), the CPE inhibition was -4.78%.
With `OC[C@H]1[C@H](c2ccc(-c3cccc(F)c3)cc2)[C@@H]2CN(Cc3cncnc3)CCCCN12` the CPE inhibition was 58.8% (active).
For `O=C(c1cccnc1)N1CC[C@H]2[C@H](CO)Nc3ccc(-c4ccc(F)cc4)cc3[C@H]21`, the CPE inhibition was 1.83%.
For `CCOC(=O)c1c(NC(=O)Cn2nc(C(F)(F)F)cc2C)sc2c1CCC2`, the CPE inhibition was -2.63%.
In the case of `O=C(NC1Cc2ccccc2C1)[C@H]1[C@H](CO)[C@H]2Cn3c(ccc(C4=CCCCC4)c3=O)[C@H]2N1CC1CC1`, the CPE inhibition is reported as 39.5% (active).
In the case of `COc1ccc(CCNC(=S)N2CCN(S(=O)(=O)c3ccc(F)cc3)CC2)cc1`, the CPE inhibition is reported as 53.1% (active).
In the case of `CN(C)CC(=O)N1CCCCN2[C@@H](CO)[C@H](c3ccc(-c4cccnc4)cc3)[C@@H]2C1`, the CPE inhibition is reported as 33.3% (active).
For `O=C(NC[C@@H]1N[C@@H](CO)[C@H]1c1ccc(-c2cccnc2)cc1)c1cccc(F)c1`, the CPE inhibition was 41.5% (active).
Work on `CO[C@H](CN(C)S(=O)(=O)c1ccc(Cl)cc1)[C@@H](C)CN(Cc1ccccc1Cl)[C@H](C)CO` yielded a CPE inhibition of 2.31%.
`O=S(=O)(c1ccc(F)cc1)N1CCCCN2[C@H](C1)[C@H](c1ccc(C3=CCCCC3)cc1)[C@@H]2CO` showed a CPE inhibition of -4.44%.
Work on `C[C@H](CO)N1C[C@H](C)[C@H](CN(C)Cc2cccnc2)Oc2ncc(C3=CCCC3)cc2C1=O` yielded a CPE inhibition of -1.52%.
`COc1ccc(S(=O)(=O)N(C)C[C@@H]2Oc3c(NS(=O)(=O)c4ccccc4)cccc3C(=O)N([C@@H](C)CO)C[C@@H]2C)cc1` showed a CPE inhibition of -6.28%.
In the case of `C=CCN=C1NC(c2cccc(C(F)(F)F)c2)C(C(=O)OC)=C(C)N1C` (centres undefined), the CPE inhibition is reported as 2.58%.
`CC(Oc1cccc(Cl)c1)C(=O)Nc1ccc(S(=O)(=O)Nc2ncccn2)cc1` (centres undefined) gave a CPE inhibition of 2.3%.
For `CCC(=O)N(C)C[C@@H]1Oc2cc(-c3ccc(OC)cc3)ccc2S(=O)(=O)N([C@@H](C)CO)C[C@H]1C`, the CPE inhibition was -4.79%.
With `C[C@H]1CCCCO[C@@H](CN(C)Cc2ccc3c(c2)OCO3)[C@@H](C)CN([C@@H](C)CO)C(=O)c2cc(NC(=O)c3ccccc3)ccc2O1` the CPE inhibition was -5.55%.
Molecule `O=C(C[C@@H]1C[C@H]2c3cc(NC(=O)NC4CCCCC4)ccc3O[C@H]2[C@H](CO)O1)NCc1ccncc1` has a CPE inhibition of -3.13%.
`C[C@@H]1CCCCO[C@@H](CN(C)Cc2ccc(C(=O)O)cc2)[C@H](C)CN([C@@H](C)CO)C(=O)c2cc(NC(=O)Nc3ccc(C(F)(F)F)cc3)ccc2O1` showed a CPE inhibition of 17.1%.
In the case of `Cc1nc(N)nc(SCc2ccc([N+](=O)[O-])cc2)c1N`, the CPE inhibition is reported as 5.04%.
In the case of `C[C@@H]1CCCCO[C@@H](CN(C)S(=O)(=O)c2ccc(F)cc2)[C@@H](C)CN([C@@H](C)CO)C(=O)c2cc(NS(=O)(=O)c3cccs3)ccc2O1`, the CPE inhibition is reported as 12.7%.
For `C[C@H]1CN([C@@H](C)CO)C(=O)c2cccc(NC(=O)Nc3ccccc3)c2O[C@@H]1CN(C)C(=O)Nc1cccc2ccccc12`, the CPE inhibition was 13.2%.
For `CCC(=O)N1[C@@H](CO)[C@@H](c2ccccc2)C12CN(C(=O)c1cnccn1)C2`, the CPE inhibition was 21.9% (active).
